Results from PubChem BioAssay (Tox21).
Where “and” joins values, the source holds several entries; their conditions need not be identical. Identical values can stand only once. Results filed as inconclusive are left out. Entries that show only a call come without a potency. Where a structure was tested more than once in an assay, its records may differ in their call. Calls of active or inactive are those of the source. Unless noted, calls come from the whole dose curve; as a rule, active = well fitted curve in the direction sought with a large enough effect in the repeat runs; inconclusive = weak or mixed curves; inactive = no such curve, though single readings can be large; an effect the other way counts as inactive or inconclusive.

Legend:
[1] = qHTS assay to identify small molecule agonists of the endoplasmic reticulum stress response signaling pathway (AID 1159516; active = well fitted activation curve with a large enough effect in the signal ratio in the repeat runs, not every such curve was filed as active; the % refers to the signal ratio)
Outline: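 For this screen, HeLa cells stably carrying beta-lactamase under the ER stress response element received test compounds, positive controls or DMSO for 5 hr at 37 C; B/G FRET substrate was then added and dual-wavelength emission recorded.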

[2] = qHTS assay to identify small molecule agonists of the endoplasmic reticulum stress response signaling pathway - cell viability counter screen (AID 1159517; calls by dose curve; note: nearly all actives have a fitted effect of over 50% in size; note: potency is the fitted concentration of half-maximal effect)
Outline: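 In parallel with the ESRE reporter read, cytotoxicity was scored by CellTiter-Glo luminescence (30 min, room temperature) on HeLa ESRE-bla cells dosed for 5 hr.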

[3] = qHTS assay to identify small molecule antagonists of the retinoid-related orphan receptor gamma (ROR-gamma) signaling pathway - cell viability counter screen (AID 1159520); note: nearly all actives have a fitted effect of over 50% in size; note: potency is the fitted concentration of half-maximal effect
Outline: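 Tet-on ROR gamma CHO cells were given compounds for 2 hr, then doxycycline hyclate at 1 uM final, and incubated 16 hr at 37 C. Viability was measured as ATP content by CellTiter-Glo luminescence.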

[4] = molecular target: Nuclear receptor ROR-gamma (Homo sapiens) (UniProt P51449); assay: qHTS assay to identify small molecule antagonists of the retinoid-related orphan receptor gamma (ROR-gamma) signaling pathway (AID 1159521; note: nearly all actives have a fitted effect of over 50% in size; note: potency is the fitted concentration of half-maximal effect)
Outline: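 Screening format: cell-based luciferase reporter in CHO cells with doxycycline-inducible RORγ. Compound pre-exposure lasts 2 h, doxycycline is 1 uM final, induction runs 16 h at 37 C, and ONE-Glo luminescence is read.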

[5] = qHTS assay to identify small molecule agonists of the AP-1 signaling pathway - cell viability counter screen (AID 1159525; calls by dose curve; note: nearly all actives have a fitted effect of over 55% in size; note: potency is the fitted concentration of half-maximal effect)
Outline: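 Same-well cytotoxicity counter screen of the Tox21 10K library in ME-180 cells. The readout is ATP-dependent luminescence after 5 h compound treatment. Data are normalised to DMSO and tetra n-octyl ammonium bromide controls.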

[6] = qHTS assay to identify small molecule agonists of the AP-1 signaling pathway (AID 1159526; calls by dose curve)
[7] = molecular target: Retinoic acid receptor RXR-alpha (Homo sapiens) (UniProt P19793); assay: qHTS assay to identify small molecule agonists of the RXR signaling pathway (AID 1159527; calls by dose curve; note: nearly all actives have a fitted effect of over 35% in size)
Sequence of Retinoic acid receptor RXR-alpha (Homo sapiens) (P19793 whole entry, looked up): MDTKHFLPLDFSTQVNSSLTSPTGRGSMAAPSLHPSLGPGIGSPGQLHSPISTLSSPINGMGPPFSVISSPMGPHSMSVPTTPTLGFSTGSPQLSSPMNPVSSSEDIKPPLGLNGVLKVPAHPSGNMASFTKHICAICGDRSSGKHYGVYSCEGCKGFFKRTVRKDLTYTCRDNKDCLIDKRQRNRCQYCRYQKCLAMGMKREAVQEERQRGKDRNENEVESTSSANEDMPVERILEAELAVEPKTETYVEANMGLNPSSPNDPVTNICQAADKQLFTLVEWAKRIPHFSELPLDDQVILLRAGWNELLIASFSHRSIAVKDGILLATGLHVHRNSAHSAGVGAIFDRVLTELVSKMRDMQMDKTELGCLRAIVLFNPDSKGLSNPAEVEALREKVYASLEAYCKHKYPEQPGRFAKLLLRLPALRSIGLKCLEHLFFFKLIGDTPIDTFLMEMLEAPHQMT
Outline: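 Fluorescence ratio readout (460 vs 530 nm) from GeneBLAzer RXR-alpha HEK 293T cells after 16 hr compound treatment; cells seeded 5 hr beforehand in low-serum, charcoal-stripped medium.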

[8] = qHTS assay to identify small molecule antagonists of the retinoid acid receptor (RAR) signaling pathway - cell viability counter screen (AID 1159551); note: nearly all actives have a fitted effect of over 35% in size
Outline: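 Measured by luminescent ATP detection, viability reflects C3RL4 cells treated 6 h at 37 C with test chemicals in the presence of 1 uM (final) retinol.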

[9] = qHTS assay to identify small molecule antagonists of the retinoic acid receptor (RAR) signaling pathway (AID 1159552; note: nearly all actives have a fitted effect of over 50% in size; note: potency is the fitted concentration of half-maximal effect)
Outline: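 Using a RARE-driven luciferase construct in C3RL4 cells, retinol at 1 uM final provided the agonist stimulus while compounds were co-applied. After 6 hours at 37 C, luminescence was recorded to flag inhibitors of retinol signaling.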

[10] = qHTS assay to identify small molecule agonists of the retinoic acid receptor (RAR) signaling pathway (AID 1159553); note: potency is the fitted concentration of half-maximal effect
Outline: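 6 hr compound exposure (DMSO vehicle) of overnight-plated C3RL4 RARE-luc cells at 37 C; luminescence quantified after 30 min RT with luciferase reagent.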

[11] = qHTS assay to identify small molecule antagonists of the estrogen related receptor (ERR) signaling pathway from Tox21 library - cell viability counter screen (AID 1224834); note: nearly all actives have a fitted effect of over 30% in size; note: potency is the fitted concentration of half-maximal effect
Outline: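 Seeded ERR cells were rested 6 h at 37 C/5% CO2 before compounds, positive and negative controls or DMSO were added. Incubation continued for 17.5 h, and viability was then quantified by CellTiter-Fluor fluorescence.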

[12] = qHTS assay to identify small molecule antagonists of the vitamin D receptor (VDR) signaling pathway - cell viability counter screen (AID 743225); note: nearly all actives have a fitted effect of over 50% in size; note: potency is the fitted concentration of half-maximal effect
Outline: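 In this counter screen, VDR-bla HEK 293T cells receive test compound plus 3 nM final calcitriol for 16 h at 37C. Room-temperature steps of 2 h with the beta-lactamase substrate, then 30 min with CellTiter-Glo, precede the luminescence read.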

[13] = qHTS assay to identify small molecule agonists of the NFkB signaling pathway - cell viability counter screen (AID 1159515; calls by dose curve; note: nearly all actives have a fitted effect of over 55% in size; note: potency is the fitted concentration of half-maximal effect)
Outline: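 Counter screen run alongside the NFkB-bla agonist assay: ME-180 reporter cells exposed to compounds for 5 hr, then lysed with CellTiter-Glo in the same wells. Luminescence, read after 30 min, reflects viable cells.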

[14] = qHTS assay to identify small molecule agonists of the RXR signaling pathway - cell viability counter screen (AID 1159529); note: nearly all actives have a fitted effect of over 50% in size; note: potency is the fitted concentration of half-maximal effect
Outline: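 Viability read-out for the RXR-alpha agonist qHTS: luminescent CellTiter-Glo signal after 30 min at RT. HEK 293T bla reporter cells, 2% charcoal-stripped FBS, 16 hr compound incubation; tetraoctyl ammonium bromide as cytotoxic control.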

[15] = qHTS assay to identify small molecule antagonists of the estrogen related receptor (ERR) signaling pathway - cell viability counter screen (AID 1224818); note: series mostly up to about 46 µM
Outline: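 Compounds dissolved in DMSO were applied to ERR cells seeded at 2,000 per well 6 h earlier. Cell viability followed 17.5 h later via 30-min CellTiter-Fluor fluorescence.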

[16] = qHTS assay to identify small molecule antagonists of the estrogen related receptor (ERR) signaling pathway (AID 1224819)
Outline: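 Compounds dissolved in DMSO were pin-transferred onto ERR cells that had been plated 6 h earlier, and cells were then incubated 18 h at 37 C; signal was luciferase luminescence via One-Glo.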

[17] = qHTS assay to identify small molecule antagonists of the estrogen related receptor signaling pathway with the pleiotropic PPARgamma coactivator (PGC) cell viability counter screen (AID 1224822; note: series mostly up to about 46 µM)
Outline: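 Counter screen for cell viability: PGC/ERR cells, 6 h pre-incubation after plating, 17.5 h compound exposure at 37 C, fluorescence from CellTiter-Fluor after 30 min.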

| SMILES | outcome [1] | Potency [2] | Potency [3] | Potency [4] | Potency [5] | Potency [6] | Potency [7] | Potency [8] | Potency [9] | Potency [10] | Potency [11] | Potency [12] | Potency [13] | Potency [14] | Potency [15] | Potency [16] | Potency [17] |
| --- | --- | --- | --- | --- | --- | --- | --- | --- | --- | --- | --- | --- | --- | --- | --- | --- | --- |
| Cc1cc(N)c(S(=O)(=O)O)cc1Cl | inactive | inactive | inactive | inactive | inactive | inactive | inactive | inactive | inactive | inactive | inactive | – | – | – | – | – | – |
| C/C=C1/C(=O)C[C@H]2[C@@H]3CCC4=CC(=O)CC[C@]4(C)[C@H]3CC[C@]12C | – | – | – | – | – | inactive | – | inactive | – | – | – | inactive | inactive | – | – | – | – |
| NC(=O)C1(N2CCCCC2)CCN(CCCN2c3ccccc3CCc3ccc(Cl)cc32)CC1 | – | – | – | – | 26.8 µM (active) | – | – | – | – | – | 29.8 µM (active) | 21.3 µM (active) | 26.8 µM (active) | 21.3 µM (active) | – | – | – |
| CCCCCOC(=O)CCCC | inactive | inactive | inactive | inactive | inactive | inactive | inactive | inactive | inactive | inactive | inactive | – | – | – | – | – | – |
| O=C(Nc1cccc(Cl)c1)OCC#CCCl | – | – | – | – | inactive | – | – | inactive | – | – | – | 54.9 µM (active) | inactive | – | – | – | – |
| C[C@H]1[C@H]2CC[C@H]3[C@@H]4CC=C5C[C@@H](N(C)C)CC[C@]5(C)[C@H]4CC[C@]23CN1C | inactive | inactive | inactive | inactive | inactive | inactive | inactive | inactive | inactive | inactive | – | inactive | – | inactive | – | – | – |
| Cc1ccc(O)c(C(C)(C)C)c1 | inactive | inactive | inactive | inactive | – | – | inactive | inactive | – | – | inactive | – | – | – | – | – | – |
| CSc1ccc(C(=O)c2[nH]c(=O)[nH]c2C)cc1 | inactive | inactive | inactive | inactive | inactive | inactive | inactive | inactive | inactive | inactive | inactive | inactive | – | inactive | inactive | inactive | inactive |
| CCN(C(=O)N(CC)c1ccccc1)c1ccccc1 | inactive | inactive | inactive | inactive | inactive | inactive | inactive | inactive | inactive | inactive | – | inactive | – | inactive | – | – | – |
| NNC(=O)c1cccc(C(=O)NN)c1 | inactive | inactive | inactive | inactive | inactive | inactive | inactive | inactive | inactive | – | inactive | inactive | – | inactive | – | – | – |
| CC[C@H](c1ccc(O)cc1)[C@@H](CC)c1ccc(O)cc1 | inactive | inactive | inactive | 54.5 µM (active) and inactive | 54.9 µM (active) and inactive | inactive | – | inactive | – | – | 27.3 µM (active) | – | – | – | – | – | – |
| O=CC=C(c1ccccc1)c1ccccc1 | – | – | – | 61.6 µM (active) | – | – | – | – | inactive | – | 27.5 µM (active) | – | inactive | – | – | – | – |
| CCCCC(CC)COP(=O)(O)OCC(CC)CCCC (stereo not given) | inactive | 55 µM (active) and 49 µM (active) | inactive | 54.6 µM (active) and 48.6 µM (active) | inactive | – | – | inactive | inactive and 48.6 µM (active) | inactive | 48.6 µM (active) | – | – | inactive | – | – | – |
| O=C(c1ccc(O)cc1O)c1ccc(O)cc1O | inactive | inactive | inactive | inactive | inactive | inactive | inactive | inactive | inactive | – | – | inactive | – | – | – | – | – |
| NC(=NCCCCCCN=C(N)/N=C(\N)Nc1ccc(Cl)cc1)/N=C(\N)Nc1ccc(Cl)cc1 | inactive | – | 54 µM (active) and 54.2 µM (active) and inactive | – | 34.3 µM (active) and inactive | inactive | – | inactive | – | – | 54.2 µM (active) [middle of 4 runs] | 35.3 µM (active) [middle of 4 runs] | – | – | – | – | – |
| CCCCCCCC(=O)[O-].CCCCCCCC(=O)[O-].[Zn+2] | inactive | inactive | inactive | inactive | inactive | inactive | inactive | inactive | – | – | inactive | inactive | – | inactive | – | – | – |
| CCC(C)(C)C1CCCCC1OC(C)=O (stereo not given) | inactive | inactive | inactive | inactive | inactive | inactive | inactive | inactive | inactive | – | – | inactive | – | inactive | – | – | – |
| CCCCCCOC(=O)c1ccc(O)cc1 | inactive | 49 µM (active) | inactive | inactive | – | – | inactive | inactive | inactive | 4.33 µM (active) and 1.93 µM (active) | – | – | – | – | – | – | – |
| O=C(O)c1ccc(Cl)c(Cl)c1 | inactive | inactive | inactive | inactive | inactive | inactive | inactive | inactive | inactive | inactive | inactive | – | – | inactive | – | – | – |
